Here are results for 44 compounds from PMC4336329 (PLoS ONE, 2015).

Hit rate of the full screen: of about 310,000 compounds, about 14,000 (4.5%) showed an effect of 50% or more. Effects have a minus sign here. Many of the other results were omitted from the sample, so strong results are more common in it than they were.
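Further: peak tail current of the secondary pulse compared with the same well before compound.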

This experiment deals with human ether-à-go-go-related gene (hERG) potassium channel (human, UniProt Q12809). Kind of experiment: primary screen, population patch clamp on CHO cells stably expressing hERG; higher = less effect of the substance.
human ether-à-go-go-related gene (hERG) potassium channel, sequence (Q12809 whole entry, looked up): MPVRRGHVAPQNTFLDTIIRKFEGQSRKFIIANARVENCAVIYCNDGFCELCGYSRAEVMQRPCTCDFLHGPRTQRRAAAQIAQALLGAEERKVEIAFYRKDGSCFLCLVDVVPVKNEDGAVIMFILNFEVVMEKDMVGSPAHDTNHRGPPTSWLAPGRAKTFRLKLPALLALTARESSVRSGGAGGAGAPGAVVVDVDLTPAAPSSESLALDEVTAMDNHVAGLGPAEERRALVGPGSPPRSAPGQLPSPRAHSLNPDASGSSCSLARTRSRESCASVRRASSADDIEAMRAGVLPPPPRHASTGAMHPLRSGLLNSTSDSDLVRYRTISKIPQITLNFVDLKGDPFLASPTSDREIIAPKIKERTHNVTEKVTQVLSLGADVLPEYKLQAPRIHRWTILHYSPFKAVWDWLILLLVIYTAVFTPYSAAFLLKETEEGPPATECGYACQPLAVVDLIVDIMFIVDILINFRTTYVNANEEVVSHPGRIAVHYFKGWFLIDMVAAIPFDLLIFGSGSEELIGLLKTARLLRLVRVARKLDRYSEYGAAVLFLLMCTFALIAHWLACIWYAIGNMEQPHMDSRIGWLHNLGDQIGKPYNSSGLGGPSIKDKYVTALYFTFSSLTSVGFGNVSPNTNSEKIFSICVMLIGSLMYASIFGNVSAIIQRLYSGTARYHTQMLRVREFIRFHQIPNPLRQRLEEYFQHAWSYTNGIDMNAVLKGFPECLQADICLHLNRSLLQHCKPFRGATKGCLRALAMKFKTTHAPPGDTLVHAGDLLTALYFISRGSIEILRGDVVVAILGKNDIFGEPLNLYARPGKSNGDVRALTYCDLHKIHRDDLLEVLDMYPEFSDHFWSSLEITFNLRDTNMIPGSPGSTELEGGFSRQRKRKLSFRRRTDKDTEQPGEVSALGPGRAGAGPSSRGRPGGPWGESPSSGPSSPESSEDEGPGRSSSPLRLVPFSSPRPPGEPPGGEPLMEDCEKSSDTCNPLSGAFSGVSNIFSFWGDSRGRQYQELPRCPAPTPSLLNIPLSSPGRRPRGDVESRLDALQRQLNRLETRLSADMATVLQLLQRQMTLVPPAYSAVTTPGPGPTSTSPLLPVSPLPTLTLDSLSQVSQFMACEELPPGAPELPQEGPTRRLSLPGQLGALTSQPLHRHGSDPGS
Take `N#Cc1ccccc1OCC(=O)OCCCOC(=O)COc1ccccc1C#N`: the “hERG current change (%, negative = inhibition) at 10uM” value is listed as 10.1%.

As to `C[C@@H]1CC[C@H]2[C@@H](C)C(=O)O[C@@H]3O[C@@]4(C)CC[C@@H]1[C@]32OO4`, the “hERG current change (%, negative = inhibition) at 10uM” value is 0.204%.

For `COc1cccc(OC)c1C(=O)Nc1ccccc1N1CCCC1`, the “hERG current change (%, negative = inhibition) at 10uM” value is reported as -74.6%.

On to `COc1cc(CCC(=O)OCC(=O)Nc2ccc(Br)cc2F)cc(OC)c1OC`, for which the “hERG current change (%, negative = inhibition) at 10uM” value was determined as -11.6%.

With `O=C(OCC(=O)N1CCN(c2ccccc2)CC1)c1cc(Br)ccc1Cl`, the “hERG current change (%, negative = inhibition) at 10uM” value is -25.3%.

`O=C(Nc1ccncc1)c1cc(S(=O)(=O)N2CCCCC2)ccc1Cl`: the “hERG current change (%, negative = inhibition) at 10uM” value is listed as -56.2%.

For the compound `CCOC(=O)CON1C(=O)c2ccccc2C1=O`, the “hERG current change (%, negative = inhibition) at 10uM” value was -5.5%.

For `CC(=O)Oc1c(Cl)c(N2CCOCC2)c(OC(C)=O)c2ccccc12`, the “hERG current change (%, negative = inhibition) at 10uM” value was -25.2%.

Take `O=C(N1CCN(c2ccc(F)cc2)CC1)C12CC3CC(CC(C3)C1)C2`: the “hERG current change (%, negative = inhibition) at 10uM” value is recorded as 5.05%.

As to `Nc1c(C=C2C=CC(=O)C=C2)c(=O)nc2sc(CC(=O)N3CCCCC3)nn12`, the “hERG current change (%, negative = inhibition) at 10uM” value was 15.6%.

In the case of `CCCOP(=O)(c1ccc(N(C)C)cc1)C(O)c1ccc(N(C)C)cc1` (centres unmarked), the “hERG current change (%, negative = inhibition) at 10uM” value is 12.8%.

Turning to `CCOc1ccc(CNC(=O)c2ccc(Sc3ccc(Cl)cc3)c(NC(C)=O)c2)cc1`, the “hERG current change (%, negative = inhibition) at 10uM” value is recorded as -8.57%.

On to `CCOC(=O)c1ccc(NC(=O)N2CCCCC2)cc1`, for which the “hERG current change (%, negative = inhibition) at 10uM” value is recorded as 3.33%.

With `Br.CCOc1ccc(C2=CS/C(=C(\C#N)c3nnc4n3CCCCC4)N2CC)cc1`, the “hERG current change (%, negative = inhibition) at 10uM” value is -47.3%.

On to `CCCOc1ccc2oc(=O)c3c(c2c1)CCCN3C(=O)CN1CCN(C(=O)c2ccco2)CC1`, for which the “hERG current change (%, negative = inhibition) at 10uM” value is reported as -65.3%.

In the case of `COc1ccc(CNC(=O)[C@@H]2CC=C[C@@H]3CCN(Cc4ccc(Cl)c(Cl)c4)C(=O)[C@@H]32)cc1`, the “hERG current change (%, negative = inhibition) at 10uM” value is -8.85%.

As to `O=C(NNC1CC(=O)N(c2ccc(Br)cc2)C1=O)c1ccccn1` (centres unmarked), the “hERG current change (%, negative = inhibition) at 10uM” value is given as -4.01%.

As for `C=CCn1c(N2CCN(c3ccc(OC)cc3)CC2)nc2c1c(=O)[nH]c(=O)n2C`, the “hERG current change (%, negative = inhibition) at 10uM” value amounted to -24.6%.

For the compound `COc1ccc(C(=O)Nc2nc3ccccc3[nH]2)cc1OC`, the “hERG current change (%, negative = inhibition) at 10uM” value was -6.47%.

In the case of `CCOc1cccc(OCCOCCNC(C)(C)C)c1.O=C(O)C(=O)O`, the “hERG current change (%, negative = inhibition) at 10uM” value is listed as 3.71%.

With `CC(C)C(NC(=O)c1ccc(C(C)(C)C)cc1)C(=O)NC1=NCCS1` (centres unmarked), the “hERG current change (%, negative = inhibition) at 10uM” value is -6.13%.

As for `O=[N+]([O-])c1cc(Cl)ccc1N1CCCC1`, the “hERG current change (%, negative = inhibition) at 10uM” value came to 5.05%.

Consider `O=C(c1ccc(Cl)c(S(=O)(=O)N2CCOCC2)c1)N1CCN(Cc2ccccc2)CC1`, for which the “hERG current change (%, negative = inhibition) at 10uM” value was -25.3%.

In the case of `CN(c1ccccc1)S(=O)(=O)c1ccc(C(=O)NCC(c2ccco2)N2CCCCC2)cc1` (centres unmarked), the “hERG current change (%, negative = inhibition) at 10uM” value is -12.1%.

As to `Cc1ccc(C)c(SCC(=O)N(C)CC(=O)Nc2ccc(N3CCOCC3)cc2)c1`, the “hERG current change (%, negative = inhibition) at 10uM” value was -5.12%.

Turning to `Cc1cc2cc(CNC(=S)NC3CCCCC3)ccc2n1C`, the “hERG current change (%, negative = inhibition) at 10uM” value is listed as 13.8%.

For the compound `COc1cc(C2NC(=S)NC(c3ccccc3)=C2C(C)=O)ccc1O` (centres unmarked), the “hERG current change (%, negative = inhibition) at 10uM” value was 15.4%.

Regarding `Cc1cc(Cl)ccc1NC(=O)CSc1nnc(-c2ccncc2)n1Cc1ccco1`, the “hERG current change (%, negative = inhibition) at 10uM” value was -52.8%.

As to `Oc1ccccc1CN1CCCC(N2CCN(c3cccc(C(F)(F)F)c3)CC2)C1` (centres unmarked), the “hERG current change (%, negative = inhibition) at 10uM” value is -61.9%.

For `COc1ccc(C2=NS(=O)(=O)N(C)C(C(=O)Nc3ccc(F)cc3F)=C2)cc1`, the “hERG current change (%, negative = inhibition) at 10uM” value is on record as 10.1%.

With `COCCN1CN(S(=O)(=O)c2ccc(Cl)cc2)c2nc3ccccc3nc21`, the “hERG current change (%, negative = inhibition) at 10uM” value is recorded as -75.9%.

`O=C(CCNC(=O)c1ccccc1)OCN1C(=O)c2ccccc2C1=O`: the “hERG current change (%, negative = inhibition) at 10uM” value is -5.38%.

For the compound `CC(C)N(CCNC(=O)c1oc(=O)c2ccccc2c1-c1ccccc1)Cc1ccco1`, the “hERG current change (%, negative = inhibition) at 10uM” value was -67.9%.

Consider `COc1ccc(NC(=O)c2cc([N+](=O)[O-])ccc2NC(=O)CNCc2ccccn2)c(OC)c1`, for which the “hERG current change (%, negative = inhibition) at 10uM” value is recorded as 7.29%.

With `Cc1ccc(-n2ncc3c2CCCC3NC(=O)CCc2cnn(C)c2)cc1C` (centres unmarked), the “hERG current change (%, negative = inhibition) at 10uM” value was 7.27%.

Regarding `CCn1c(SCc2nc(-c3ccccc3)no2)nnc1-c1cccs1`, the “hERG current change (%, negative = inhibition) at 10uM” value is -61.2%.

`COc1ccc(C(=O)CCC(=O)N2CCN(c3ccccc3)CC2)cc1`: the “hERG current change (%, negative = inhibition) at 10uM” value is reported as -9.62%.

As for `CCOc1cc2c(cc1C=O)OC(C)C2` (centres unmarked), the “hERG current change (%, negative = inhibition) at 10uM” value is on record as 22.1%.

Regarding `CCOC(=O)C1CCN(Cc2ccc(C(=O)OC)cc2)CC1`, the “hERG current change (%, negative = inhibition) at 10uM” value was -14.6%.

In the case of `CC(C)(C)n1nnnc1C(c1ccc2ncccc2c1)N1CCSCC1` (centres unmarked), the “hERG current change (%, negative = inhibition) at 10uM” value is -18.1%.

Consider `COCCNC(=O)CN(c1ccc(OC)c(OC)c1)S(=O)(=O)c1ccc(C)cc1`, for which the “hERG current change (%, negative = inhibition) at 10uM” value was -8.68%.

For the compound `O=C(Nc1ccccc1N1CCN(c2ccccc2)CC1)c1cccc(F)c1`, the “hERG current change (%, negative = inhibition) at 10uM” value is -8.05%.

For `O=C(CNC(=O)c1ccccc1Br)N/N=C/c1cccs1`, the “hERG current change (%, negative = inhibition) at 10uM” value is on record as 4.8%.

Regarding `Nc1nc(COC(=O)C2CC(=O)N(Cc3ccccc3)C2)nc(Nc2ccccc2)n1` (centres unmarked), the “hERG current change (%, negative = inhibition) at 10uM” value was -51.9%.
